Many of the other results were omitted from the sample, so hits are more common in it than they were.
Pf Dd2 inh: inhibitors of Plasmodium falciparum Dd2 growth; Potency, µM (titrated, usually from 28.9 µM), without a hit: top-dose activity, negative = inhibition, most hits filed as inhibitors; actives 4.3% (n = 120,000); AID 1347417; P. falciparum Dd2 growth, SYBR Green, 72 h; active = well fitted inhibition curve with a large enough effect;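 also: plate controls were DMSO vehicle for no effect and reference drug for full effect; nearly all actives have a fitted effect of over 65% in size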
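Infected erythrocytes (Dd2, 0.3% parasitemia, 2.5% hematocrit final) are added to compound in RPMI-1640/Albumax II medium, grown 72 h at 37C in low oxygen, then lysed with saponin/Triton-X containing SYBR Green and read by fluorescence.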
* hit, by the source's call; [ ] = another dose, or the depositor's remark. Potency is read from the fitted curve at half-maximal effect.

Results for COc1ccc(-c2noc(-c3cccn3CC(=O)N3CCN(c4ccc(F)cc4)CC3)n2)cc1F ?
Pf Dd2 inh: -8%

How did CSCC(=O)N[C@H]1CCN2C(=O)c3cc(-c4cccc(C)c4C)ccc3NC(=O)[C@H]12 do in these assays?
Pf Dd2 inh: inactive

Results for CCn1c(=O)n(CC)c2cc(NC(=O)[C@H]3CC[C@@H](N)C3)c(C)cc21 ?
Pf Dd2 inh: 8%

What do the screens show for `COc1ccc(-c2ccc3nc(-c4ccccc4)oc3c2)c(OC)c1OC`?
Pf Dd2 inh: inactive

Results for COc1ccc(C(=O)Nc2nc3ccccc3n2CCOc2ccc(Cl)cc2)cc1 ?
Pf Dd2 inh: 11µM*

What do the screens show for `CCN(CC)C(=O)CC[C@H]1CNC(=O)[C@@H]2[C@@H](CCN2Cc2ccc(F)cc2)N1C`?
Pf Dd2 inh: -4%[44.1 µM]

Results for CC(C)CCN1CCCC2(C1)C(=NC1CCCCC1)NC(=O)N2c1cc(F)cc(F)c1 (centres undefined) ?
Pf Dd2 inh: 4µM*

What do the screens show for `O=C1CCN(Cc2ccc(F)cc2F)CCCCCCN1`?
Pf Dd2 inh: inactive

What do the screens show for `Cc1noc(-c2ccn3c(CNC(=O)c4ccccc4F)nnc3c2)n1`?
Pf Dd2 inh: inactive

What do the screens show for `Cc1noc(-c2cccn3c(CNC(=O)c4ccoc4)nnc23)n1`?
Pf Dd2 inh: inactive

Results for Cc1ccc(C2C=C(c3ccc(Cl)cc3)Nc3nc(NS(=O)(=O)c4ccccc4)nn32)cc1 (centres undefined) ?
Pf Dd2 inh: 20%

What do the screens show for `Cc1ccc2oc(C(=O)Nc3ccc(S(=O)(=O)N4CCCC(C)C4)cc3)cc(=O)c2c1` (centres undefined)?
Pf Dd2 inh: 80%

What do the screens show for `O=C(NC[C@H]1Cn2c(-c3ccc(F)cc3)cnc2CO1)c1ccc(Cl)cc1`?
Pf Dd2 inh: inactive

How did CCCc1noc(-c2cccn3c(CNC(=O)Cc4ccc(Cl)cc4)nnc23)n1 do in these assays?
Pf Dd2 inh: -1%

Results for O=C(c1n[nH]c2ccccc12)N1CCC(N2C(=O)C(OCC3CC3)C23CCCCC3)CC1 (centres undefined) ?
Pf Dd2 inh: 4.5µM*

How did O=C(C1CCC1)N1CCC(c2noc(-c3cnccn3)n2)C1 (centres undefined) do in these assays?
Pf Dd2 inh: inactive[5.79 µM]

What do the screens show for `COC(=O)[C@H](Cc1ccc(OC)cc1)NC(=O)[C@H]1CN(S(=O)(=O)c2ccccc2)CCN1C(=O)NC1CCCCC1`?
Pf Dd2 inh: 11µM*

Results for Clc1ccc(CN2CCC3(CC2)CC(c2cccnc2)=NO3)cc1 ?
Pf Dd2 inh: 19%

What do the screens show for `CCN(C(=O)Cn1ccn2nc(-c3ccc(F)cc3)c(CO)c2c1=O)c1ccccc1`?
Pf Dd2 inh: -4%

How did Cc1ncsc1-c1nc(CC2CCN(C)CC2)nn1Cc1ccccc1 do in these assays?
Pf Dd2 inh: -19%

How did Cc1nn(C)c2ncc(C(=O)O)c(NC3CC(c4cc(=O)[nH]cn4)C3)c12 (centres undefined) do in these assays?
Pf Dd2 inh: 3%

How did Cc1ccc(Nc2nnc(-c3ccc(C)c(S(=O)(=O)N4CCN(C)CC4)c3)c3ccccc23)c(C)c1 do in these assays?
Pf Dd2 inh: 7.9µM*

Results for CC(C)=CCN1CCN(C(=O)CCOc2ccccc2)[C@H]2CS(=O)(=O)C[C@H]21 ?
Pf Dd2 inh: -16%

How did COCCOC1CCN(C(C(=O)O)c2cc(C)c(OC)c(C)c2)CC1 (centres undefined) do in these assays?
Pf Dd2 inh: 4%

How did Cn1cccc1CN1CCC2(CC1)COc1ccccc1C(=O)N2 do in these assays?
Pf Dd2 inh: 5.6µM*

Results for Cn1cc(CN2CCN(C(c3ccccc3)c3ccccc3)CC2)cc1C#N ?
Pf Dd2 inh: 3.2µM*

Results for CC1=C(C(=O)Nc2ccccc2)C(c2ccccc2)n2nc(-c3ccco3)nc2N1 (centres undefined) ?
Pf Dd2 inh: inactive

How did COc1cc(=O)n2c(c1C(=O)Nc1cc(Cl)ccc1Cl)CCCC2 do in these assays?
Pf Dd2 inh: -18%

Results for O=C(O)C[C@@H]1CCN(C(=O)C2CCCC2)C[C@@H]1CCN(CCN1CCOCC1)c1ccccc1 ?
Pf Dd2 inh: -13%

What do the screens show for `O=C1c2oc3ccccc3c(=O)c2C(c2cccc(O)c2)N1Cc1ccc(F)cc1` (centres undefined)?
Pf Dd2 inh: 14µM*

What do the screens show for `CN(C)Cc1cc(CC2(NCc3ccc4c(c3)OCO4)COC2)no1`?
Pf Dd2 inh: -10%[44.1 µM]

Results for COc1ccc(-c2cc(-c3c(C)noc3C)c3cncn3c2)cc1OC ?
Pf Dd2 inh: 7.1µM*

How did CCc1noc(-c2cn(C3CCN(C(=O)c4ccc(C(C)(C)C)cc4)C3)nn2)n1 (centres undefined) do in these assays?
Pf Dd2 inh: -6%

How did COc1ccc(-n2cc(C(=O)Nc3cc(F)ccc3F)c3ccccc3c2=O)cc1 do in these assays?
Pf Dd2 inh: inactive

How did Cc1ccc(-n2ncc3c(NC4CCCCCC4)ncnc32)cc1Cl do in these assays?
Pf Dd2 inh: inactive

How did CCC(CC)C(=O)NC1CCN(c2cnn(Cc3ccccc3)c(=O)c2)CC1 do in these assays?
Pf Dd2 inh: -5%

Results for Cc1nnc(CN(C)c2ccc(-c3nc(CCCc4ccccc4)no3)cn2)o1 ?
Pf Dd2 inh: inactive

Results for Cc1cc(C(=O)N2CCC3(CC2)CC(N(Cc2ccc(F)cc2)C2CC2)CCO3)n(C)n1 (centres undefined) ?
Pf Dd2 inh: inactive

What do the screens show for `O=C1CCN(S(=O)(=O)c2ccccc2)CCCN(Cc2ccc3cc[nH]c3c2)CCN1`?
Pf Dd2 inh: 5µM*

What do the screens show for `Nc1nc(CCNC(=O)[C@H]2CNC[C@H](C(=O)N3CCOCC3)C2)cs1`?
Pf Dd2 inh: -8%

What do the screens show for `CCN1CCN(c2nc3c(s2)CN(Cc2ccco2)CC3)CC1`?
Pf Dd2 inh: -10%

What do the screens show for `Cc1c(C(=O)O)sc2ncnc(N3CCNC(C(=O)O)C3)c12` (centres undefined)?
Pf Dd2 inh: 13%

What do the screens show for `CN1CCc2nc3sc(C(=O)c4ccc(F)cc4)c(N)c3cc2C1`?
Pf Dd2 inh: -7%

What do the screens show for `CCCC1=Nc2cc(C(=O)NCc3ccc(OC)cc3)ccc2Sc2ccc(C)cc21`?
Pf Dd2 inh: -2%

How did Cc1ccc(NS(=O)(=O)c2ccc3[nH]c(=O)ccc3c2)cc1N(C)C do in these assays?
Pf Dd2 inh: -16%

What do the screens show for `Cc1ccc(-c2nnc(C3CN(C(=O)c4cccc(C)c4)CC34CCOCC4)o2)cc1` (centres undefined)?
Pf Dd2 inh: inactive

What do the screens show for `COc1ccc(-c2cc3c(=O)n(CCNC(=O)c4ccc5c(c4)OCO5)ccn3n2)cc1`?
Pf Dd2 inh: inactive

What do the screens show for `CCS(=O)(=O)NCC1(COc2cccc(C)n2)C[C@@H](O)[C@@H](O)C1` (some centres undefined)?
Pf Dd2 inh: 20%[44.1 µM]

How did Nc1n[nH]c(C(=O)N2C[C@H](CO)C[C@H](CN3CCOCC3)C2)c1Cl do in these assays?
Pf Dd2 inh: -4%

What do the screens show for `O=C(CN1CC[C@H](N2CCOCC2)[C@H](CCCO)C1)NCc1ccccc1`?
Pf Dd2 inh: -1%

How did O=C(C1CCCC1)N1CCCC(n2cc(-c3nc(-c4ccccc4)no3)nn2)C1 (centres undefined) do in these assays?
Pf Dd2 inh: -93%

Results for Cc1ccc(C)c(Cn2cc(S(=O)(=O)c3ccc(Cl)cc3)c(=O)c3cc(F)ccc32)c1 ?
Pf Dd2 inh: inactive
